# Measured values: PubChem BioAssay AID686979 (National Center for Advancing Translational Sciences (NCATS), 2013)
# “And” between values parts separate entries of the source, which are not always exact repeats. Identical values can stand only once. The whole screen tested about 420,000 compounds, of which about 50,000 (12%) were called active. Roughly 26% stayed inconclusive and do not appear here. Calls come from the whole dose curve; as a rule, active = well fitted inhibition curve with a large enough effect; inconclusive = small, poorly fitted or top-dose-only effect; inactive = flat fitted curve, though single readings scatter. This excerpt belongs to a sample that is enriched for actives. A structure can be active in one record and inactive in another.
# Experiment: qHTS for Inhibitors of human tyrosyl-DNA phosphodiesterase 1 (TDP1): qHTS in cells in presence of CPT; note: nearly all actives have a fitted effect of over 55% in size
# Conditions: chicken DT40 Tdp1-/-;hTDP1 cells + 20 nM CPT, ATP luminescence, 48 h; series mostly up to 46.2 µM; activity change, negative = growth inhibition: at the top concentration
# Method in brief: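 Chicken DT40 Tdp1-/- cells stably complemented with human TDP1 were seeded at 400 cells/well in medium containing 20 nM camptothecin, exposed to pin-transferred compounds, and grown at 37 °C for at least 48 hr. Viability was read as ATP luminescence.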
# % is set by controls: 0 for no effect and ±100 for the full control effect; potency is the fitted concentration of half-maximal effect.
Compound,Potency,"activity change, negative = growth inhibition"
Cc1cc(C)nc(SCc2nnc(SCC(=O)Nc3ncc(C)s3)n2Cc2ccco2)n1,,-21.2% (inactive)
COc1cccc2[nH]c(C(=O)NCCc3ccccc3)cc12,,-1.97% (inactive)
CCOC(=O)c1oc2ccc(S(=O)(=O)n3nc(-c4ccccc4OC)cc3N)cc2c1C,18.4 µM (active),
COc1ccc(Cl)cc1NS(=O)(=O)c1cccc(C(=O)NCC2CCCO2)c1 (stereo unspecified),,-18.3% (inactive)
Cc1ccc(S(=O)(=O)c2nnn3c2nc(N2CCN(c4ccccc4F)CC2)c2cc(Cl)ccc23)cc1C,,4.64% (inactive)
COc1ccc2[nH]c3c(C)c4cc[n+](C)cc4c(C)c3c2c1,0.259 µM (active),
CC(C)CCNC(=O)CSc1nc2ccccc2nc1Cc1ccc(Cl)cc1,,0.489% (inactive)
COc1ccc(C2C(C(C)=O)=C(O)C(=O)N2Cc2cccnc2)cc1 (stereo unspecified),,-2.63% (inactive)
C=CCNC(=S)N/N=C/c1ccc(OCc2ccccc2)cc1,,-6.93% (inactive)
COCCOC(=O)C1=C(C)NC(=O)NC1c1cc2c(cc1Br)OCO2 (stereo unspecified),,17.9% (inactive)
O=[N+]([O-])c1ccc(O)c(/C=N/Nc2ccccc2[N+](=O)[O-])c1,3.26 µM (active),
OCC[C@H]1C[C@H](O)[C@@H](O)[C@]2(CCc3ccccc3O2)O1,,-14.2% (inactive)
Cc1ccc(-n2nc3ccc(NC(=O)/C=C/c4ccco4)cc3n2)cc1C,23.1 µM (active),
O=C(CN1CCc2ccccc21)NC(c1ccccc1)c1ccccc1,,-13.1% (inactive)
COc1ccc2c(C(=O)c3ccc(C)cc3)n(CCC(N)=O)[n+]([O-])c2c1,,-8.64% (inactive)
Cc1ncn(C23CC4CC(CC(O)(C4)C2)C3)n1,,2.94% (inactive)
COc1cc2c(=O)n(C)c3ccccc3c2cc1OC,13 µM (active),
O=C(COc1ccc(S(=O)(=O)NCc2ccccc2)cc1)N1CCOCC1,,0.118% (inactive)
CCCc1[nH]nc2c1C(C1CC=CCC1)C(C#N)=C(N)O2 (stereo unspecified),16.4 µM (active),
O=C1N(Cc2ccccc2)c2ccc(Cl)cc2C1(O)c1c[nH]c2ccccc12 (stereo unspecified),23.1 µM (active),
Cc1ccccc1OCC(O)CN1CCN(c2ccccn2)CC1 (stereo unspecified),,2.2% (inactive)
Cc1ccc(CN(CC(=O)NC2CCCCC2)C(=O)c2csnn2)cc1,,-5.16% (inactive)
O=c1ccc2cc(S(=O)(=O)NCCCc3ccccc3)ccc2[nH]1,,-0.674% (inactive)
COCCCn1c(SCC(=O)Nc2oc(C)c3c(C)n[nH]c(=O)c23)nc2sc3c(c2c1=O)CCC3,,-19.5% (inactive)
CC(=O)N1CC(=O)N(CC(=O)Nc2ccc(Br)cc2)C1=S,,-13.4% (inactive)
CCOC(=O)c1c(S(=O)(=O)N2CCC(C(=O)NCc3ccccc3OC)CC2)c(C)n(C)c1C,,-1.17% (inactive)

Compound,Potency,"activity change, negative = growth inhibition"
CC1(c2cccc(N)c2)OCCO1,,-8.34% (inactive)
CCC(=O)Nc1ccc(C(=O)Nc2cccc(OC)c2)cc1,,5.12% (inactive)
CCC1NC(=O)c2cccnc2-n2c1nc1ccc(C)cc1c2=O (stereo unspecified),,-4.75% (inactive)
COc1ccc(-n2c(SC)nc(O)cc2=O)cc1,,3.21% (inactive)
CCCn1c2ccccc2c2cnn(CC(=O)NCCCOC(C)C)c(=O)c21,23.1 µM (active),
COc1ccc(OC)c(NC(=O)c2ccc3c(c2)C(=O)N(c2ccc(OC(C)=O)cc2)C3=O)c1,,5.37% (inactive)
CC(C)(C)OC(=O)NC(Cc1ccccc1)C(=O)NC(CSC1CCCCO1)C(=O)NN (stereo unspecified),,-3.48% (inactive)
COc1cccc(CC(=O)Nc2nc(-c3ccc(OC)c(OC)c3)cs2)c1,,-62.3% (inactive)
O=C(Nc1ccc(S(=O)(=O)Nc2ncccn2)cc1)C12CC3CC(CC(C3)C1)C2,,10.4% (inactive)
Oc1cccc(C2c3[nH]c4ccccc4c3CCN2Cc2cnn(-c3ccccc3)c2)c1 (stereo unspecified),,1.42% (inactive)
Cc1cc(O)ccc1-c1cnc2ccccc2n1,,-26.9% (inactive)
CCC(NC(=O)C1CCCC1)c1ccc(C)cc1 (stereo unspecified),,-15.1% (inactive)
Cc1cc(C)c2c(=O)[nH]c(SCC(=O)Nc3ccc(Br)cc3)nc2n1,,-23.8% (inactive)
CC(C)CC(=O)NC(=S)Nc1ccc(F)cc1F,,-3.59% (inactive)
CN(c1ccccc1)S(=O)(=O)c1ccc(Cl)c(C(=O)NCCc2c[nH]c3ccccc23)c1,14.6 µM (active),
Cc1cc2oc(=O)cc(CN(C)Cc3ccccc3)c2cc1Cl,,-8.96% (inactive)
CCO[C@H]1OC(C(=O)N2CCOCC2)=C[C@@H](c2ccc3c(c2)OCO3)[C@@H]1CCCO,,-0.536% (inactive)
Cn1cc(CN2CCCCC2c2ccccn2)c(-c2ccc3c(c2)OCCO3)n1 (stereo unspecified),,-3.9% (inactive)
Cc1cc(C)c(S(=O)(=O)NCC(c2ccc3c(c2)OCO3)N2CCOCC2)c(C)c1 (stereo unspecified),,-0.185% (inactive)
Cc1cccc(C)c1NC(=O)C(c1ccccc1)N1CC(=O)Nc2ccccc21 (stereo unspecified),,-26.6% (inactive)
O=C(Nc1ccccc1N1CCCCC1)c1ccc2nccnc2c1,20.6 µM (active),
COc1ccc(-c2nnc(SCC(=O)Nc3ccccc3C)o2)cc1OC,,-12.2% (inactive)
Nc1ccccc1N,inactive and 4.86 µM (active),
CCOC(=O)c1sc(-c2cccc([N+](=O)[O-])c2)cc1N,,0.456% (inactive)
COc1ccc(CCNC(=O)COC(=O)Cc2cccc(F)c2)cc1,,1.26% (inactive)
Cc1cccc(-c2ncc(CN3CCC(CO)(CCCc4ccccc4)CC3)cn2)c1,23.1 µM (active),

Compound,Potency,"activity change, negative = growth inhibition"
O=C(Cc1ccc(-n2c(=O)c3sccc3n(Cc3ccc(F)cc3)c2=O)cc1)NCc1ccco1,16.4 µM (active),
Cn1c(=O)c2c(ncn2CCc2ccccc2)n(C)c1=O,,1.78% (inactive)
COc1ccc(NC(=O)[C@H](NC(=O)[C@@H]2Cc3ccccc3CN2)c2ccccc2)cc1,,-24.6% (inactive)
O=C(Nc1n[nH]c(C(F)(F)F)n1)c1cccs1,,-21.7% (inactive)
COCc1c(C(=O)N/N=C(\C)c2ccncc2)nnn1-c1nonc1N,,5.2% (inactive)
CCn1cc(C(=O)OCC(=O)Nc2cc(C)cc(C)c2)c(=O)c2ccc(C)nc21,,-22.5% (inactive)
COC(=O)C1=CN(Cc2ccc(OC)c(OC)c2)C=C(C(=O)OC)C1c1cccs1,,-1.53% (inactive)
Cn1ncc(Br)c1C(=O)NC1CCCC1,,-11.4% (inactive)
CCOc1ccc(C(=O)Nc2ccc(CN3CCOCC3)cc2)cc1Cl,,-16.5% (inactive)
COc1ccccc1C(=O)NCCC(=O)NCC(c1ccco1)N1CCCCC1 (stereo unspecified),,-7.77% (inactive)
O=C(O)c1ccccc1CSc1nc2ccccc2s1,,-12.8% (inactive)
CCc1ccc(OCC(=O)OC(C)C(=O)NC2CC2)cc1 (stereo unspecified),,3.39% (inactive)
O=C(CNCCC1=CCCCC1)Nc1ccccc1N1CCCCCC1,20.6 µM (active),
N#Cc1ccc(-c2cccs2)nc1SCc1ccc(Br)cc1,,-26.8% (inactive)
Cc1nnc2n1N=C(c1ccccc1)CS2,,13.6% (inactive)
CC(=O)c1cccc(NC(=O)C2COc3ccccc3O2)c1 (stereo unspecified),,-5.65% (inactive)
Nc1nc(NCC(=O)O)nc(N2CCCCCC2)c1[N+](=O)[O-],,5.37% (inactive)
Cc1cc(NC(=O)c2ccc(-c3ccc(Cl)cc3)o2)cc(-c2nc3ncccc3o2)c1O,,0.843% (inactive)
CCc1cc(-c2nnn(CCC3COCCO3)c2CC)ccc1-c1cn(Cc2ccc3ccccc3c2)nn1 (stereo unspecified),5.8 µM (active),
COc1ccc(-c2noc(CNC(=O)C(C)Oc3ccccc3)n2)cc1 (stereo unspecified),,-11.7% (inactive)
CC1=NN(C(=O)c2ccc(Br)cc2)C(O)(c2ccccc2)C1 (stereo unspecified),,-21% (inactive)
CC(NC(=O)c1ccc(S(=O)(=O)Nc2ccccc2)cc1)c1ccc(S(N)(=O)=O)cc1 (stereo unspecified),,-0.898% (inactive)
COc1cccc(-n2c(SCC(=O)NC3CCS(=O)(=O)C3)nc3ccccc3c2=O)c1 (stereo unspecified),,3.4% (inactive)
CCc1nn(CCCC(=O)NC(C)c2ccccc2)c(=O)c2cc3occc3n12 (stereo unspecified),,-4.62% (inactive)
CN(CC(=O)Nc1ccc(S(=O)(=O)N2CCCC2)cc1)Cc1ccc(Cl)c(Cl)c1,,-74.4% (inactive)
CCOc1ccc(C(=O)Nc2ccc(S(=O)(=O)NCC3CCCO3)cc2)cc1OCC (stereo unspecified),,-12.9% (inactive)

Compound,Potency,"activity change, negative = growth inhibition"
NC(c1csc(NC(=O)Nc2cccc(C(F)(F)F)c2)n1)C1CCCCC1 (stereo unspecified),20.6 µM (active),
Nc1cc(=O)c2[nH]cnc2[nH]1,,1.53% (inactive)
COc1ccc(-n2nc3c(N4CCC(C(=O)NCc5ccccc5)CC4)nnc(C)c3c2C)cc1,,-21.8% (inactive)
O=C(CN(CC1CCCO1)C(=O)CNS(=O)(=O)c1ccc(F)cc1)NCc1ccco1 (stereo unspecified),,3.31% (inactive)
Cc1ccn2cc(C(=O)NC3CCN(Cc4ccccc4)CC3)nc2c1,,-22.4% (inactive)
CCc1cccc(CC)c1NC(=O)Cn1c(=O)c(-c2cc(C)ccc2NC(C)=O)nc2ccccc21,,0.437% (inactive)
Cc1cc(C(=O)OCC(=O)NCc2ccco2)c(C)n1-c1ccccc1,2.31 µM (active),
CN(C)c1ccc(/C=C/c2sc3ccccc3[n+]2CCCCBr)cc1,0.316 µM (active),
CC(C)Oc1c(Br)cc(Br)cc1/C=N/NC(N)=S,16.4 µM (active),
CC(C)(O)C(=O)NN(C(=O)c1ccccc1)c1cccc(Br)c1,,-2.93% (inactive)
O=C(CC(c1cccs1)N1Cc2ccccc2C1=O)Nc1ccc(F)cc1F (stereo unspecified),20.6 µM (active),
CCn1cc(CN2CCC(n3nccc3NC(=O)CCCc3ccccc3)CC2)c(C)n1,,8.22% (inactive)
CCN(CC)CCn1c(/N=C/c2cc(Br)ccc2O)nc2ccccc21,,-26.1% (inactive)
COc1ccc(OC(C)C(=O)Nc2cccnc2)cc1 (stereo unspecified),,-18.3% (inactive)
O=C(COc1ccc(Cl)cc1Cl)NCCCNC(=O)c1cnccn1,,2.77% (inactive)
O=C(Nc1ccc(F)c([N+](=O)[O-])c1)C1CCCO1 (stereo unspecified),,-10.5% (inactive)
Cn1cnc([N+](=O)[O-])c1Sc1ccccc1,18.4 µM (active),
Cc1ccccc1N/N=C/c1ccc(N2CCOCC2)cc1,,-18.7% (inactive)
COc1ccc(F)c(CN2CCC3(CCC(CNC(=O)c4ccn(C)n4)O3)CC2)c1 (stereo unspecified),,7.32% (inactive)
N#Cc1cccc(-c2nc3cnc(N4CCNCC4)nc3n(C3CC3)c2=O)c1,5.17 µM (active),
O=C(Nc1ccccc1Cl)Nc1cccc2cccnc12,,-28.4% (inactive)
Cc1cc(OC(C)C(=O)Nc2sc3c(c2C(N)=O)CCCC3)ccc1Cl (stereo unspecified),,-25% (inactive)
COc1ccc(Cl)cc1NC(=O)CN(C)C(=O)c1ccc2n[nH]nc2c1,,2.23% (inactive)
